The target in test [1] is Cellular tumor antigen p53 (Homo sapiens) (UniProt P04637). Kind of test: Primary qHTS for small molecule compounds that upregulate eGFP-tagged delta133p53alpha (in N-terminal) cells. (AID 2060322). Also: nearly all actives have a fitted effect of over 75% in size. Also: potency is read from the fitted curve at half-maximal effect.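 As to activation: series mostly up to about 56 µM; 0% = DMSO vehicle and 100% = reference activator.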 The note with it: NCI-H358 eGFP-delta133p53alpha fluorescence, 24 h; activation: active compounds read high. Put shortly: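 NCI-H358 cells pre-induced 24 h with 10 ng/ml doxycycline to express N-terminal eGFP-delta133p53alpha, then dosed 24 h at 37C without doxycycline; fixed, Hoechst-stained, GFP intensity by laser scanning cytometry, normalized to DMSO (0%) and 57.5 uM 5-azacytidine (100%).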
(qHTS replaces the single test concentration by a dilution series.)

The target is the same in test [2]. As to the kind of experiment: Primary qHTS for small molecule compounds that upregulate eGFP-tagged delta133p53alpha (in C-terminal) cells. (AID 2060324). Also: potency is read from the fitted curve at half-maximal effect. Put shortly:
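In this qHTS, GFP-tagged delta133p53alpha levels are measured in fixed NCI-H358 cells after 24 h compound exposure at 37 °C. The cells are pre-induced with 100 ng/ml doxycycline, and signal is normalized to DMSO-treated wells as 0%.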

Test [3] concerns the target Aldehyde dehydrogenase, mitochondrial (Homo sapiens) (UniProt P05091). As to the kind of experiment: qHTS for Inhibitors of the Aldehyde Dehydrogenase Family (ALDH2) Validation screens (AID 2061302; active = well fitted inhibition curve with a large enough effect; title and protocol of this record describe different tests; also: potency is read from the fitted curve at half-maximal effect).
The target in test [4] is Retinaldehyde dehydrogenase 3 (Homo sapiens) (UniProt P47895). As to the kind of experiment: qHTS for Inhibitors of the Aldehyde Dehydrogenase Family (ALDH1A3) Validation screen (AID 2061312). Also: % is scaled to controls: 0 for no effect and ±100 for the full control effect; nearly all actives have a fitted effect of over 45% in size.

“And” between values parts separate entries of the source, which are not always exact repeats. Equal values may be shown once. Results filed as inconclusive are left out. A number with no mark means an inactive call. The source made the active and inactive calls. Unless noted, calls follow the shape of the dose curve; as a rule, active = well fitted curve in the direction sought with a large enough effect; inconclusive = small, poorly fitted or top-dose-only effect, or another doubt; inactive = no such curve, though single readings can be large; an effect the other way counts as inactive or inconclusive.

Sequence of Cellular tumor antigen p53 (Homo sapiens) (P04637 whole entry, looked up): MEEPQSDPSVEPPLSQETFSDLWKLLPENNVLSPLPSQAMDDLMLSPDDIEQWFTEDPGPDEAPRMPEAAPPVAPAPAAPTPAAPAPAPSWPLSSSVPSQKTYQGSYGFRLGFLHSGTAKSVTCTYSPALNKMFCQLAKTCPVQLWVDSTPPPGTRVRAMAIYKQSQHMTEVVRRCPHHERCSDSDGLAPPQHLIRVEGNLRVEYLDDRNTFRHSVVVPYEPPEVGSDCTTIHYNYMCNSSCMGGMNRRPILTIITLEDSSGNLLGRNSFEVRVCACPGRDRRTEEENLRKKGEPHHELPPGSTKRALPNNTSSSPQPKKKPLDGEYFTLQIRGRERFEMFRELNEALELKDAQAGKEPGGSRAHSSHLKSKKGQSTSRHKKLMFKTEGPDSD

Consider `NC(N)=N[C@@H](CCC(=O)O)C(=O)O`, for which the activation in test [1] was -4.46%. Further, the Potency entry in test [2], in test [3] and in test [4] was “inactive” in each case.
For `NCCCCN=C(N)N`, in test [1], the activation is -3.8%. Besides, the Potency entry in test [2], in test [3] and in test [4] was “inactive” in each case.
For `Nc1nc(Nc2ccccc2)nc2c1ncn2[C@@H]1O[C@H](CO)[C@@H](O)[C@H]1O`, the activation in test [1] is 8.56%. The Potency entry in test [2], in test [3] and in test [4] was “inactive” throughout.
As for `C/C(=C\c1ccc(C(=O)O)cc1)c1ccc2c(c1)C(C)(C)CCC2(C)C`, in test [1], the activation was -14.6%. For the same compound, the Potency result in test [2], in test [3] and in test [4] was “inactive” each time.
As for `O=c1ccn([C@@H]2O[C@H](COP(=O)(O)OP(=O)(O)O)[C@@H](O)[C@H]2O)c(=O)[nH]1`, in test [1], the activation is -29.5%. Besides, the Potency result in test [2], in test [3] and in test [4] was “inactive” each time.
Regarding `C[C@H](O)C(=O)C1=Nc2c(nc(N)[nH]c2=O)NC1`, the activation in test [1] was -8.4%. Moreover, the Potency result in test [2], in test [3] and in test [4] was “inactive” throughout.
On to `Cc1ccc(S(=O)(=O)/C=C/C#N)cc1`, for which the Potency in test [1] is 30.1 µM (active); in test [2] it was 30.1 µM (active); in test [3], 0.398 µM (active). Besides, the Potency result in test [4] was “inactive”.
As to `O=C(CCCN1CCC(O)(c2ccc(Cl)cc2)CC1)c1ccc(F)cc1`, the activation in test [1] was 37.6% and -8.4%. The Potency result in test [2], in test [3] and in test [4] was “inactive” each time.
For the compound `COc1ccc(-c2cc(=O)c3c(O)c(OC)c(OC)cc3o2)cc1O`, the activation in test [1] is 37.1%. For the same compound, the Potency result in test [2], in test [3] and in test [4] was “inactive” each time.
Take `NCCCNCCSP(=O)(O)O`: the activation in test [1] is 5.02% and 16.3%. Besides, the Potency entry in test [2], in test [3] and in test [4] was “inactive” in each case.
In the case of `CCC(=O)N1CCN(C(=O)c2ccccc2)CC1`, the activation in test [1] was -16%. The Potency result in test [2], in test [3] and in test [4] was “inactive” throughout.
Regarding `O=C(O)C1=CCCNC1`, the activation in test [1] is -16.6%. In addition, the Potency entry in test [2], in test [3] and in test [4] was “inactive” throughout.
As for `NC(N)=NC(N)=Nc1ccccc1`, the activation in test [1] was -1.81%. For the same compound, the Potency entry in test [2], in test [3] and in test [4] was “inactive” throughout.
Turning to `COc1ccc2c(c1)CCC1C2CC[C@@]2(C)C1CC[C@@H]2NCCCCCCN1C(=O)CCC1=O` (stereo partly drawn), the activation in test [1] was 10.7%. The Potency result in test [2], in test [3] and in test [4] was “inactive” in each case.
In the case of `CN(C(=O)CCCOc1ccc2[nH]c(=O)ccc2c1)C1CCCCC1`, in test [1], the activation is -9.21% and -37.7%. In addition, the Potency entry in test [2], in test [3] and in test [4] was “inactive” in each case.
On to `COCCCC/C(=N\OCCN)c1ccc(C(F)(F)F)cc1`, for which the activation in test [1] was -6.69% and 3.07%. The Potency entry in test [2], in test [3] and in test [4] was “inactive” throughout.
Regarding `COCCc1ccc(OCC(O)CNC(C)C)cc1` (stereo not drawn), in test [1], the activation is 4.18% and 10.1%. The Potency entry in test [2], in test [3] and in test [4] was “inactive” each time.
Take `COc1cccc(OC)c1OCCNCC1CSc2ccccc2O1` (stereo not drawn): the activation in test [1] is 20.5%. The Potency entry in test [2], in test [3] and in test [4] was “inactive” in each case.
For `C[C@](N)(Cc1ccc(O)cc1)C(=O)O`, the activation in test [1] is -4.18% and 8.39%. Further, the Potency result in test [2], in test [3] and in test [4] was “inactive” each time.
For the compound `CN=C(N)NCCC[C@H](N)C(=O)O`, the activation in test [1] was -4.6%. Further, the Potency entry in test [2], in test [3] and in test [4] was “inactive” throughout.
Take `CC(C)[N+](C)(CCOC(=O)C1c2ccccc2Oc2ccccc21)C(C)C`: the activation in test [1] was 18.6% and -22.6%. The Potency entry in test [2], in test [3] and in test [4] was “inactive” in each case.
Take `CCSC(=N)N`: the activation in test [1] is -32.7%. Further, the Potency result in test [2], in test [3] and in test [4] was “inactive” in each case.
For the compound `N[C@H](C(=O)O)[C@H]1C[C@@H]1C(=O)O`, in test [1], the activation is 6.82%. In addition, the Potency result in test [2], in test [3] and in test [4] was “inactive” in each case.
Turning to `O=C(O)CCCCCCCC(=O)O`, the activation in test [1] was 17.5% and -5.1%. For the same compound, the Potency entry in test [2], in test [3] and in test [4] was “inactive” each time.
`c1ccc(C2CN3CCSC3=N2)cc1` (stereo not drawn): the activation in test [1] is 27%. In addition, the Potency entry in test [2], in test [3] and in test [4] was “inactive” in each case.
As for `CCOC(=O)[C@H](CCc1ccccc1)N[C@@H](C)C(=O)N1[C@H](C(=O)O)C[C@H]2CCCC[C@@H]21`, the activation in test [1] was -16.3%. The Potency result in test [2], in test [3] and in test [4] was “inactive” each time.
Regarding `Nc1ncnc2c1ncn2[C@@H]1O[C@H](COP(=O)(O)CP(=O)(O)OP(=O)(O)O)[C@@H](O)[C@H]1O`, the activation in test [1] is 7.87%. Moreover, the Potency result in test [2], in test [3] and in test [4] was “inactive” in each case.
As for `N[C@@H](Cc1ccc(O)c(I)c1)C(=O)O`, the activation in test [1] was -4.51%. Also, the Potency result in test [2], in test [3] and in test [4] was “inactive” each time.
On to `O=c1n(CCCN2CCN(c3cccc(Cl)c3)CC2)nc2ccccn12`, for which the activation in test [1] was -7.53% and 33.4% and -0.284%. The Potency entry in test [2], in test [3] and in test [4] was “inactive” each time.
For the compound `O=C1NC(=O)[C@@]2(CCOc3ccc(F)cc32)N1`, the activation in test [1] was -3.95% and 3.53%. Moreover, the Potency result in test [2], in test [3] and in test [4] was “inactive” each time.
Turning to `CCCOc1ccccc1-c1nc2n[nH]nc2c(=O)[nH]1`, the activation in test [1] was -19.5%. The Potency result in test [2], in test [3] and in test [4] was “inactive” in each case.
In the case of `Nc1nc2c(ncn2[C@@H]2O[C@H](CO)[C@@H](O)[C@@H]2O)c(=O)[nH]1`, in test [1], the activation was -6.66%. In addition, the Potency entry in test [2], in test [3] and in test [4] was “inactive” throughout.

(Values after PubChem BioAssay (NCATS).)
